Results reported in PubChem BioAssay.
For part of these data: Measured potencies and affinities stand elsewhere. Activity calls are given as the source filed them. Unless noted, no rule for the calls is given here.

Experiments:
[1] = antimalarial activity against Dd2 strain (AID 2302;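 active = growth inhibition above 50% at the single 2 µM test dose, taken to imply half-maximal potency below 2 µM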;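 also: 0% = DMSO untreated growth and 100% = chloroquine plus artemisinin killed control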); conditions: P. falciparum Dd2 in RBCs, LDH growth readout, 72 h; at 2 µM; stronger effect = higher value
[2] = human hepatoma cell viability loss – ATP luminescence, cytotoxicity control for P. falciparum antimalarial project, primary screen (AID 2303;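 active = inhibition above 50%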;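 also: 0% = DMSO wells and 100% = digitonin-killed cells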); conditions: HepG2 viability, 24-48 h, at 10 µM, stronger effect = higher value
[3] = biological target: L-lactate dehydrogenase (Plasmodium falciparum (isolate CDC / Honduras)) (UniProt Q27743); test: PfLDH activity inhibition – cell lysate, 3D7 strain, counter-screen for P. falciparum growth inhibition project (AID 2304);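 also: 0% = vehicle and 100% = reference inhibitor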; conditions: P. falciparum 3D7 crude extract, LDH APAD/NBT absorbance; at 2 µM; stronger effect = higher value
Sequence of L-lactate dehydrogenase (Plasmodium falciparum (isolate CDC / Honduras)) (Q27743 whole entry, looked up): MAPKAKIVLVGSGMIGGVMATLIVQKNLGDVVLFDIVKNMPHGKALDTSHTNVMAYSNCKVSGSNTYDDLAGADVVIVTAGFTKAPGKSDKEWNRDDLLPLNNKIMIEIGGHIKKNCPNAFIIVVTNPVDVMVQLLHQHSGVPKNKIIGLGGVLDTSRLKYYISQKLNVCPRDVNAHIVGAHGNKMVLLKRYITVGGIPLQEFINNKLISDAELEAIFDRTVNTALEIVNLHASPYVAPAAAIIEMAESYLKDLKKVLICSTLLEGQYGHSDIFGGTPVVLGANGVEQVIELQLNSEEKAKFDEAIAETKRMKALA

[4] = inhibition of 3D7 malaria parasite growth – strain 3D7 (AID 2306);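 also: 0% = DMSO wells and 100% = chloroquine plus artemisinin control wells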; conditions: P. falciparum 3D7 erythrocytic growth, LDH absorbance, 72 h; at 2 µM; stronger effect = higher value
[5] = biological target: Calcium-dependent protein kinase 1 (Plasmodium falciparum (isolate 3D7)) (UniProt P62344); test: PfCDPK1 kinase inhibitors, biochemical, TCAMS library (AID 1159585; cut-off not given, nearly all actives have IC50 up to about 0.98 µM;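 also: inhibitors leave more ATP so luminescence rises with inhibition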); conditions: recombinant PfCDPK1, Kinase-Glo ATP depletion luminescence
Sequence of Calcium-dependent protein kinase 1 (Plasmodium falciparum (isolate 3D7)) (P62344 whole entry, looked up): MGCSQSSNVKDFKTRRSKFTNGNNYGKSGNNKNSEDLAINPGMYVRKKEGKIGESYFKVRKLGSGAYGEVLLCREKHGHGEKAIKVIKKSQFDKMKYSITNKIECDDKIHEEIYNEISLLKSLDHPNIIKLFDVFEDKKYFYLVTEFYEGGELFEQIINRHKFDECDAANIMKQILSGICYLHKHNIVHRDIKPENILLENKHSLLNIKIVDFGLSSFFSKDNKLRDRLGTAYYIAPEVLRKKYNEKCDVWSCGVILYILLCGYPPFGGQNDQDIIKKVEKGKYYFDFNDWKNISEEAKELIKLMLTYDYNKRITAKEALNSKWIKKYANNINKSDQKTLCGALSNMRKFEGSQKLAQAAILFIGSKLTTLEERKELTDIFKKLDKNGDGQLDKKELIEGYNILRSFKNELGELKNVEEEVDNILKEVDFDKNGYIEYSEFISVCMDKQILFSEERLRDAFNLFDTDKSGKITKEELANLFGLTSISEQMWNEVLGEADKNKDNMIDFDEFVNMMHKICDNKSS

[6] = biological target: Plasmodium falciparum protein kinase 6 (PK6, PF3D7_1337100) (UniProt Q8IDW1); test: PfPK6 kinase inhibitors, biochemical, TCAMS library (AID 1159586); conditions: recombinant PfPK6, Kinase-Glo ATP depletion luminescence
Sequence of Plasmodium falciparum protein kinase 6 (PK6, PF3D7_1337100) (Q8IDW1 1-305): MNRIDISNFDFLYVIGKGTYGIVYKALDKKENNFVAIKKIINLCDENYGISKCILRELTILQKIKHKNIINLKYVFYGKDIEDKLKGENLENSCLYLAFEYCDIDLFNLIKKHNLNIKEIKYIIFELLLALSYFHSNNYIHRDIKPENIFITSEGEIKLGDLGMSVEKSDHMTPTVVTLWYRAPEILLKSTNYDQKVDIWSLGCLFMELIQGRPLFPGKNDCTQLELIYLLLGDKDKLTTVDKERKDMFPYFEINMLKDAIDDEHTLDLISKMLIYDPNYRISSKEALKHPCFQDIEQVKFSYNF

[7] = biological target: Protein kinase 7 (PK7), Plasmodium falciparum 3D7 (PF3D7_0213400) (UniProt Q7YTF7); test: inhibition of Plasmodium PK7 catalytic activity – biochemical, TCAMS antimalarial set, Kinase-Glo luminescence (AID 1159587); conditions: recombinant PfPK7, Kinase-Glo ATP depletion luminescence
Sequence of Protein kinase 7 (PK7), Plasmodium falciparum 3D7 (PF3D7_0213400) (Q7YTF7 1-343): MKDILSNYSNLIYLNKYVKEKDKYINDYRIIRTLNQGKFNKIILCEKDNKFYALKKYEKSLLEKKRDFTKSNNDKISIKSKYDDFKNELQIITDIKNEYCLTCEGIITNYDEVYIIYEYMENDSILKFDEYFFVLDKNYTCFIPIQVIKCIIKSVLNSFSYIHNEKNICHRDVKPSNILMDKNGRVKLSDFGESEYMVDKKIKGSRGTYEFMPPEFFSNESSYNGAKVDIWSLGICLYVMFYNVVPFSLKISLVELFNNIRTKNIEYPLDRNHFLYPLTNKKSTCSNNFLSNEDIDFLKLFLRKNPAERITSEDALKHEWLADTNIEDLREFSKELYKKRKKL

[8] = biological target: Calcium-dependent protein kinase 4 (Plasmodium falciparum (isolate 3D7)) (UniProt Q8IBS5); test: PfCDPK4 kinase inhibitors, biochemical, TCAMS library (AID 1159588; cut-off not given, nearly all actives have IC50 up to about 0.91 µM); conditions: recombinant PfCDPK4, Kinase-Glo ATP depletion luminescence
Sequence of Calcium-dependent protein kinase 4 (Plasmodium falciparum (isolate 3D7)) (Q8IBS5 whole entry, looked up): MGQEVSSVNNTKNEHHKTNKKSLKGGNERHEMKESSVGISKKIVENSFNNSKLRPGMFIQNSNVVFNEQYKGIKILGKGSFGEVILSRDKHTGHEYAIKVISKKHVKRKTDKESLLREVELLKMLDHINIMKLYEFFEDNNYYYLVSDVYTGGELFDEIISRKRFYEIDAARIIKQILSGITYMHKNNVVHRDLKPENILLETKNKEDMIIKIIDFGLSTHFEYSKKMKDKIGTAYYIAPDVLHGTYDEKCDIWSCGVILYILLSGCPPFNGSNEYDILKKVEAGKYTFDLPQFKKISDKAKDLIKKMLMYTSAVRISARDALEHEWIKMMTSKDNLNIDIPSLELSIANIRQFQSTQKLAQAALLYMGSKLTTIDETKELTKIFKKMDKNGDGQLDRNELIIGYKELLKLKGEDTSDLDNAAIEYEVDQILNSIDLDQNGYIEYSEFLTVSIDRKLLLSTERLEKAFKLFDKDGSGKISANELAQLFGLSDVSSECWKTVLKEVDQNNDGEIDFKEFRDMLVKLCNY

Cc1cccc2[nH]c(-c3cccc(-c4cccc(CN5CCC(CO)CC5)c4)c3)nc12
inactive: inhibition [2] 4% | inhibition [3] -6% | outcome [5] | outcome [6] | outcome [7] | outcome [8]
active: growth inhibition [1] 90% | growth inhibition [4] 101%

O=C(C=Cc1ccc(F)cc1)N1CCN(S(=O)(=O)c2ccc(Cl)cc2)CC1
inactive: inhibition [2] 10% | inhibition [3] -2% | outcome [5] | outcome [6] | outcome [7] | outcome [8]
active: growth inhibition [1] 93% | growth inhibition [4] 91%

Cc1cccc2[nH]c(-c3cccc(-c4ccc(CN5CCN(CCO)CC5)cc4)c3)nc12
inactive: inhibition [2] 12% | inhibition [3] -4% | outcome [5] | outcome [6] | outcome [7] | outcome [8]
active: growth inhibition [1] 63% | growth inhibition [4] 101%

O=C1NC(=O)C(c2cccc(NC(=O)c3ccncc3)c2)=C1c1ccccc1
active: growth inhibition [4] 101%
inactive: growth inhibition [1] -3% | inhibition [2] 5% | inhibition [3] 3% | outcome [5] | outcome [6] | outcome [7] | outcome [8]

Cc1[nH]c(C)c(-c2ccc(-c3ccccc3F)nc2)c(=O)c1Cl
active: growth inhibition [1] 97% | growth inhibition [4] 97%
inactive: inhibition [2] 7% | inhibition [3] 6% | outcome [5] | outcome [6] | outcome [7] | outcome [8]

Nc1nc(N)c2cc(N(Cc3ccccc3)Cc3ccccc3)ccc2n1
active: growth inhibition [1] 88% | inhibition [2] 69% | growth inhibition [4] 99%
inactive: inhibition [3] 3% | outcome [5] | outcome [6] | outcome [7] | outcome [8]

Cc1noc(C)c1-c1cccc(CNCc2ccc(-c3cccc(-c4nc5ccccc5[nH]4)c3)cc2)c1
active: growth inhibition [1] 57% | inhibition [2] 50% | growth inhibition [4] 100%
inactive: inhibition [3] -1% | outcome [5] | outcome [6] | outcome [7] | outcome [8]

COc1ccc2nc(C)cc(NN=Cc3ccncc3)c2c1
active: growth inhibition [1] 68% | growth inhibition [4] 102%
inactive: inhibition [2] 6% | inhibition [3] 1% | outcome [5] | outcome [6] | outcome [7] | outcome [8]

Cn1cncc1-c1ccc2ncnc(Nc3ccc(OCc4ccccc4)cc3)c2c1
inactive: inhibition [2] 4% | inhibition [3] 1% | outcome [5] | outcome [6] | outcome [7] | outcome [8]
active: growth inhibition [1] 99% | growth inhibition [4] 101%

CC(C)C(=O)ONC1=NC(C)(C)N(OCCCOc2cc(Cl)c(Cl)cc2Cl)C(N)=N1
inactive: inhibition [3] -4% | outcome [5] | outcome [6] | outcome [7] | outcome [8]
active: growth inhibition [1] 96% | inhibition [2] 64% | growth inhibition [4] 95%

CC(C)Sc1nc(-c2ccccc2)nc2c1COC(C)(C)C2
active: growth inhibition [4] 98%
inactive: growth inhibition [1] 41% | inhibition [2] 2% | inhibition [3] -4% | outcome [5] | outcome [6] | outcome [7] | outcome [8]

OCc1ccc(-c2cncc(Nc3cccc(Cl)c3)c2)cc1
active: growth inhibition [1] 100% | growth inhibition [4] 95%
inactive: inhibition [2] 4% | inhibition [3] -3% | outcome [5] | outcome [6] | outcome [7] | outcome [8]

CCCCCCCNC(=O)NCC1CCCN(CCCCCNC(=O)/C=C/c2ccc(Cl)c(Cl)c2)C1 (stereo not given)
active: inhibition [2] 98% | growth inhibition [4] 86%
inactive: growth inhibition [1] 7% | inhibition [3] -1% | outcome [5] | outcome [6] | outcome [7] | outcome [8]

CCC(CC)(Cc1ccccc1)NC(=O)[C@H](CC(C)C)Nc1ccc(C#N)c2ccccc12
active: growth inhibition [1] 73% | inhibition [2] 57% | growth inhibition [4] 90%
inactive: inhibition [3] -1% | outcome [5] | outcome [6] | outcome [7] | outcome [8]

OCCNc1nc(Nc2ccc(F)cc2)nc2ccccc12
inactive: inhibition [2] 10% | inhibition [3] 3% | outcome [5] | outcome [6] | outcome [7] | outcome [8]
active: growth inhibition [1] 73% | growth inhibition [4] 94%

Cc1cc(N[C@@H](Cc2ccccc2)C(=O)NCCCOC(C)C)nc(NCCc2ccc(F)cc2)n1
inactive: growth inhibition [1] 36% | inhibition [2] 15% | inhibition [3] 0% | outcome [5] | outcome [6] | outcome [7] | outcome [8]
active: growth inhibition [4] 101%

O=C(COc1cccc([N+](=O)[O-])c1)Nc1ccc(-c2nc3ccccc3[nH]2)cc1
active: growth inhibition [4] 99%
inactive: growth inhibition [1] 5% | inhibition [2] 12% | inhibition [3] 7% | outcome [5] | outcome [6] | outcome [7] | outcome [8]

O=C(Nc1cccc(CN2CCCN(Cc3ccsc3)CC2)c1)c1ccc(-c2ccccc2)cc1
inactive: growth inhibition [1] 11% | inhibition [2] 30% | inhibition [3] -4% | outcome [5] | outcome [6] | outcome [7] | outcome [8]
active: growth inhibition [4] 90%

Cc1cc(N[C@@H](CC(C)C)C(=O)NCc2cccc(F)c2)nc(NCCc2ccc(F)cc2)n1
inactive: growth inhibition [1] 6% | inhibition [2] 0% | inhibition [3] -2% | outcome [5] | outcome [6] | outcome [7] | outcome [8]
active: growth inhibition [4] 90%

O=C(C=Cc1ccccc1)Nc1ccc(C#CC=Cc2ccc(NC(=O)C=Cc3ccccc3)cc2)cc1
inactive: growth inhibition [1] 3% | inhibition [2] 26% | inhibition [3] 1% | outcome [5] | outcome [6] | outcome [7] | outcome [8]
active: growth inhibition [4] 100%

CC(=NN=C(N)N)c1ccc2c(c1)Cc1ccccc1-2
inactive: growth inhibition [1] 10% | inhibition [2] 44% | inhibition [3] 5% | outcome [5] | outcome [6] | outcome [7] | outcome [8]
active: growth inhibition [4] 101%

Cc1cc2nc(-c3cc(-c4cccc(NS(C)(=O)=O)c4)cnc3N)[nH]c2cc1C
inactive: growth inhibition [1] 32% | inhibition [2] 43% | inhibition [3] -2% | outcome [5] | outcome [6] | outcome [7] | outcome [8]
active: growth inhibition [4] 102%

Cc1cc(N[C@@H](Cc2ccccc2)C(=O)NCc2cccc(F)c2)nc(NCCCOC(C)C)n1
inactive: inhibition [2] 10% | inhibition [3] -2% | outcome [5] | outcome [6] | outcome [7] | outcome [8]
active: growth inhibition [1] 94% | growth inhibition [4] 101%

COc1ccccc1C(=O)Nc1ccc(Nc2nc(C)cc(N(C)C)n2)cc1
active: growth inhibition [1] 76% | growth inhibition [4] 100%
inactive: inhibition [2] 1% | inhibition [3] 3% | outcome [5] | outcome [6] | outcome [7] | outcome [8]

C[C@@H]1CN(c2cnn(Cc3ccc(NC(=O)Nc4ccc(F)cc4[N+](=O)[O-])cc3)c(=O)c2Cl)C[C@H](C)N1
active: growth inhibition [4] 89%
inactive: growth inhibition [1] 10% | inhibition [2] 4% | inhibition [3] -2% | outcome [5] | outcome [6] | outcome [7] | outcome [8]

COc1ccccc1N1CCN(CCCCNC(=O)c2ccc(NC(=O)c3cc(Cl)cc(Cl)c3)cc2)CC1
inactive: inhibition [2] 9% | inhibition [3] 2% | outcome [5] | outcome [6] | outcome [7] | outcome [8]
active: growth inhibition [1] 75% | growth inhibition [4] 101%

OC(CNc1ccnc(Nc2ccccc2)n1)c1cccc(C(F)(F)F)c1 (stereo not given)
active: growth inhibition [1] 61% | growth inhibition [4] 100%
inactive: inhibition [2] 16% | inhibition [3] -2% | outcome [5] | outcome [6] | outcome [7] | outcome [8]

OCCN1CCN(Cc2ccc(-c3ccc(-c4nc5ccc(C(F)(F)F)cc5[nH]4)s3)cc2)CC1
active: growth inhibition [1] 99% | inhibition [2] 65% | growth inhibition [4] 101%
inactive: inhibition [3] -7% | outcome [5] | outcome [6] | outcome [7] | outcome [8]

C[C@@H](Oc1cc(-n2cnc3cc(SCCN4CCN(C)CC4)ccc32)sc1C(N)=O)c1ccccc1Cl
inactive: inhibition [2] 46% | inhibition [3] -1% | outcome [5] | outcome [6] | outcome [7] | outcome [8]
active: growth inhibition [1] 65% | growth inhibition [4] 90%

Cc1ccc(-c2csc(C)n2)c(C)c1
active: growth inhibition [4] 98%
inactive: growth inhibition [1] -3% | inhibition [2] 12% | inhibition [3] 3% | outcome [5] | outcome [6] | outcome [7] | outcome [8]
